# Compound activity as filed in PubChem.
# TAG inh = triacylglycerol accumulation inhibition | inhibition, % at 12.5 µM | H9c2 cells, Nile Red lipid (TAG) fluorescence; cells loaded with 200 µM oleic acid | hit rate 0.66% among 230,000 | AID 651582;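 active = pattern-corrected inhibition of lipid staining of at least 50% with the nuclear-stain viability signal not falling by more than 50%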
# SKN-1 inh = blocks SKN-1 activity in C. elegans | C. elegans VP596 Pgst-4::GFP/RFP ratio, acrylamide-induced, 24 h | inhibition, % at 21.8 µM | hit rate 0.49% among 360,000 | AID 624304;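 active = interference check ratio from 0.5 to 1.5 plus GFP to RFP signal ratio inhibition reaching or exceeding a fixed threshold, cut at about 30% in these data, passing the limit was not always enough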
# iPSC survival up = hiPSC single-cell survival enhancement. ATPlite luminescence; 100% = ROCK inhibitor wells, 0% = DMSO. survival enhancement, % at 20 µM. hit rate 0.044% among 360,000. AID 602274; in the data active = survival enhancement above about 18%;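 also: cells exposed to compounds for 16 hours before the ATP read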
# CRFR2-BP ag = agonists of human CRF-binding protein/CRF-R2 receptor complex. activation, % at 13.2 µM. AID 588473. HEK293 CRF-R2/CRF-BP, calcium dye fluorescence (FLIPR); percent of saturating CRF peptide response. hit rate 0.46% among 350,000;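 active = activation of at least 50%, plus an integration ratio under a set limit after plate pattern correction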
# Cardio protect = protects H9c2 cardiomyocytes from peroxide injury; H2O2 injury protection, ATPLite, 2 h; AID 588492; hit rate 0.63% among 360,000; protection from H2O2 cell death, % at 20 µM;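 active = compounds giving at least 50% protection of heart cells from peroxide-induced death in the single-dose screen, raw or plate-pattern-corrected value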
# CRFBP-R2 block = antagonists of CRF-binding protein/CRF-R2 receptor complex; HEK293 CRF-R2/CRF-BP, CRF-induced calcium fluorescence; hit rate 0.59% among 350,000; inhibition, % at 11.8 µM; AID 588475;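 active = inhibition of the ligand-induced calcium signal above about 50% at the single tested concentration, limit read from the data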
# A number is an active result; . = inactive; / = no result given. Only some compounds are listed: those with a hit (about 2.5% of all), similar ones and a draw of the others.
SMILES,TAG inh,SKN-1 inh,iPSC survival up,CRFR2-BP ag,Cardio protect,CRFBP-R2 block
CN1C(=O)N(c2ccccc2)C(Nc2nncs2)C1(C)C (stereo unspecified),.,38.3,.,.,.,.
COCCn1cnc2c(c1=O)c1nc3ccccc3nc1n2/N=C/c1ccco1,.,.,.,.,.,.
O=C(Cc1ccc(-n2cccc2)cc1)N1CCN(c2ccccc2F)CC1,.,.,.,.,.,52.9
O=C(NCCc1ccccn1)c1ccc(S(=O)(=O)N2CCCCCC2)cc1,.,39,.,.,.,.
Fc1ccc(Cc2nnc(-c3cccs3)o2)cc1,/,.,.,.,.,.
COc1ccccc1N=Nc1nc(-c2ccccc2)c(-c2ccccc2)[nH]1,/,36,.,.,.,.
Cc1ccc(-c2nn3c(C)nnc3c3ccccc23)cc1S(=O)(=O)NCCN1CCOCC1,/,.,.,.,.,.
COC(=O)C(OC(=O)c1ccccc1)C(C)Br (stereo unspecified),.,.,.,.,.,63.0
C/C(=N\NC(=O)CSCc1ccc([N+](=O)[O-])cc1)c1ccccc1O,/,.,.,.,63,.
CCC(=O)N(C)C[C@H]1Oc2cc(-c3ccccc3F)ccc2S(=O)(=O)N([C@H](C)CO)C[C@H]1C,.,.,.,.,.,.
O=C1CC(c2ccccc2)CN1S(=O)(=O)c1ccccc1 (stereo unspecified),/,.,.,.,.,65
O=C(CCc1nnc2ccc(NCc3ccco3)nn12)N1CCN(c2ccccc2F)CC1,/,.,.,.,.,52
S=c1[nH]nc(-c2c[nH]c3ccccc23)o1,/,.,.,.,.,.
Cc1cccc(C(=O)NC(=S)NNC(=O)COc2c(C)cccc2C)c1,/,.,.,167,.,.
Oc1c(Br)cc(Br)cc1/C=N/c1nc2c(s1)CCCC2,.,.,.,.,59,.
O=[N+]([O-])c1cc(-c2csc(NCCc3nc4cc(C(F)(F)F)ccc4n3CCCO)n2)ccc1Cl,.,.,.,.,.,.
O=C(CCc1nc2ccccc2c(=O)[nH]1)OCc1ccc(Cl)cc1Cl,.,.,.,.,.,.
Cc1ccc(C)c(Oc2cc(NN3CCCCC3)c([N+](=O)[O-])cc2[N+](=O)[O-])c1,.,.,.,.,.,.
COC(=O)[C@]12CCCCC=C1N(Cc1cccc3ccccc13)C(=O)[C@H](CC(=O)NCCCN1CCCC1=O)C2,/,.,.,/,/,/
CC(C)(C)OC(=O)NCCCCCNC(=O)c1[nH]cnc1C(=O)Nc1ccccc1,/,.,.,.,.,.
O=C(CCCc1ccccc1)Nc1nncs1,.,.,.,.,.,64
Cc1ccc(NC(=O)C(=O)c2ccc(C)cc2)cc1,/,37.1,.,.,.,.
O=[N+]([O-])c1ccc(NN=Cc2ccccc2)nc1,.,.,.,.,.,.
Clc1ccc(N2CCN(Cc3ccco3)CC2)cc1,/,.,.,.,.,.
CCOc1ccc(-c2cnc3ccccc3n2)cc1,.,35,.,.,.,.
SMILES,TAG inh,SKN-1 inh,iPSC survival up,CRFR2-BP ag,Cardio protect,CRFBP-R2 block
CCOc1ccc(C(C(=O)NCC2CCCO2)N(C(=O)c2snc(C(N)=O)c2N)c2ccccc2F)cc1 (stereo unspecified),/,.,.,.,61,.
CC(C)(C)c1ccc(OC(=O)Cn2c(C(F)(F)F)nc3ccccc32)cc1,.,.,.,.,.,.
Cc1ccc(-n2c(Cl)c(Cl)[nH]c(=O)c2=O)cc1,/,.,.,.,.,51
Cc1[nH]c(=O)[nH]c(=O)c1S(=O)(=O)N1CCCC(C(=O)N2CCN(c3ccccc3Cl)CC2)C1 (stereo unspecified),/,.,.,.,.,74
CC(=O)c1ccc(N2CCN(C(=O)c3cc(-c4cccnc4)nc4ccc(Br)cc34)CC2)cc1,.,.,.,.,53,.
CC1CN(S(=O)(=O)c2ccc(C(=O)Nc3nnc(-c4ccc5c(c4)CCCC5)o3)cc2)CC(C)O1 (stereo unspecified),.,.,.,.,62.5,.
Cc1noc(C)c1COc1ccc(C(=O)N2CCN(c3ccccc3O)CC2)cc1,.,.,.,.,.,.
O=C(N/N=C/c1ccccn1)c1ccc(NC(=O)c2cccc([N+](=O)[O-])c2)cc1,/,.,.,.,69.3,.
CCc1nc2ccc(C(=O)NCCCN3CCCC3=O)cn2c1N(CC)Cc1cccc(Br)c1,.,.,.,/,.,/
Clc1ccccc1-c1nc(-c2cccnc2)no1,.,33.9,.,.,.,.
CC(C)c1cc(NC(=O)c2ccccc2)cc(C(C)C)c1O,.,.,.,.,.,82
Cc1ccc(NC(=O)CCC(=O)N/N=C/c2ccccc2O)cc1,/,.,.,.,52,.
CC(=O)Nc1ccc(S(=O)(=O)N2CCC(c3nnc(-c4ccc(C)cc4)o3)CC2)cc1,.,.,.,.,.,77
COc1ccc(N/C=C(\C#N)c2nc3ccccc3n2C)c(OC)c1,/,.,.,.,49.5,.
Cn1cnnc1SCc1ccc(C(=O)N=Nc2c(O)n(Cc3ccc(Cl)cc3)c3ccccc23)cc1,/,.,.,.,54,.
O=C(c1ccc(C#Cc2ccccc2)o1)N1CCN(c2ccccn2)CC1,/,.,.,.,.,.
CC(=O)OCC1OC(n2cc(F)c(=O)[nH]c2=O)C(OC(C)=O)C1OC(C)=O (stereo unspecified),.,.,.,.,.,.
Cc1ccc([N+](=O)[O-])cc1N=Nc1c(-c2ccc([N+](=O)[O-])cc2)[nH]n(C(N)=S)c1=O,.,.,.,51.4,.,111.6
Cc1sc2nc(SCC(=O)NCc3ccco3)[nH]c(=O)c2c1C,.,.,.,.,60,.
CCCOP(=O)(c1ccc(N(C)C)cc1)C(Nc1ccccc1)c1ccc(C)cc1 (stereo unspecified),.,.,.,.,.,.
CCC(c1nnnn1CCOC)N1CCN(Cc2ccccc2)CC1 (stereo unspecified),.,36,.,.,.,.
c1ccc(CSc2ncnc3sccc23)cc1,/,43,.,.,.,.
CN(C)CCCOC(=O)C1c2ccccc2Oc2ccccc21,.,.,.,.,.,.
COC(C(=O)N/N=C/c1ccc(OCC(=O)N2CCOCC2)cc1)c1ccccc1 (stereo unspecified),/,.,.,.,.,.
O=C(CNC(=O)c1cccs1)N/N=C/c1ccc(O)cc1O,.,.,.,.,.,.
Cc1ccc(S(=O)(=O)N/N=C/c2ccc(C(=O)O)cc2)cc1,.,.,.,.,.,.
COC1=C/C(=C/c2c(N)n3cc(C)sc3nc2=O)C=CC1=O,/,.,.,60.7,.,.
COCCn1cnc2c1c(=O)n(Cc1ccc(C#N)cc1)c(=O)n2Cc1ccccc1,/,.,.,.,.,.
